Test results reported in PubChem BioAssay AID743269 (The Scripps Research Institute Molecular Screening Center, 2014).
Out of some 370,000 compounds screened, about 2,400 (0.65%) were called active.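 How the source made its calls: active means inhibition above the screen-wide mean plus 3 SD (cut at about 13% in these data); inactive means the rest.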 The sample as a whole holds a higher share of actives than the screen did.

These molecules were tested on HIV-1 integrase (with human LEDGF/p75) (assay: blockers of LEDGF/p75-dependent integrase strand transfer – biochemical, TR-FRET, high throughput, primary screen (AID 743269;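 further: signal is the Cy5 over europium emission ratio at 671 and 618 nm; 0% = plate median of compound wells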)). Conditions: TR-FRET IN-LEDGF/p75 DNA integration, Eu/Cy5; at 3.7 µM; stronger effect = higher value.
In the case of `CCCC1CCC2(CCCN2CCOC(=O)NCc2ccccc2)CC1` (stereo not drawn), the inhibition is reported as -0.38% (inactive). With `Cc1ccccc1NC(=O)C1CCN(c2ncccn2)CC1` the inhibition was -1.73% (inactive). `Cc1ccc(Cn2cc(CN3[C@@H](CC(C)C)COc4ccc(Cl)cc4S3(=O)=O)nn2)cc1` was tested, and the inhibition was 1.01% (inactive). For `COc1ccc([N+](=O)[O-])cc1NC(=O)COC(=O)/C=C/c1ccco1`, the inhibition was -5.28% (inactive). In the case of `C=CC1=C(C(=O)O)N2C(=O)[C@@H](NC(=O)/C(=N\OCC(=O)O)c3csc(N)n3)[C@H]2SC1`, the inhibition is reported as 19.9% (active). With `CCOC(=O)C(=O)N(Cc1ccccc1)c1ccccc1C(=O)Nc1cc(OC)ccc1OC` the inhibition was 0.37% (inactive). For `COc1cc(NC(=O)COC(=O)c2cnc(C)cn2)c(C)cc1[N+](=O)[O-]`, the inhibition was -1.79% (inactive). With `CN(C(=O)COC(=O)c1cc(=O)[nH]c2ccccc12)C1CCCCC1` the inhibition was -9.3% (inactive). In the case of `COC(=O)c1cc(S(=O)(=O)N2CCN(C(=O)C3CCCO3)CC2)cn1C` (stereo not drawn), the inhibition is reported as 8.59% (inactive). `Cn1c(SCc2nc3ccccc3s2)nnc1-c1ccc2c(c1)OCO2` was tested, and the inhibition was 14.7% (active). With `Cc1cccc(C(=O)Nc2c(-c3ccc(F)cc3)nc3ncccn23)c1` the inhibition was 1.19% (inactive). For `C=CCn1c(SCC(=O)CC(=O)OCC)nc2cc(C(=O)N3CCC(C(N)=O)CC3)ccc2c1=O`, the inhibition was -1.71% (inactive). `O=C(NCc1cccs1)C1CCCN(S(=O)(=O)c2ccc([N+](=O)[O-])cc2)C1` (stereo not drawn) was tested, and the inhibition was 4.07% (inactive). `COc1ccc(C2NC(=O)N(C)C(C)=C2[N+](=O)[O-])cc1` (stereo not drawn) was tested, and the inhibition was -0.24% (inactive). `CCc1ccccc1NC(=O)CSc1nnc(-c2cccs2)o1` was tested, and the inhibition was 1.45% (inactive). `COCCNC(=O)Nc1ccc2nc(-c3ccco3)c(-c3ccco3)nc2c1` was tested, and the inhibition was 90.1% (active). For `O=C(CSc1nc2ccccc2n1Cc1ccccc1Cl)N/N=C\c1c[nH]c2ccccc12`, the inhibition was 5.76% (inactive). In the case of `NC(=O)c1ccccc1NC(=O)c1ccccc1F`, the inhibition is reported as 30.1% (active). For `O=C(N/C(=C\c1ccc(O)cc1)C(=O)N1CCCCC1)c1ccccc1`, the inhibition was 3.65% (inactive). With `CCCCOCCCNC(=O)C[C@H]1C[C@@]2(C(=O)OC)C(=C[C@H](COCc3ccccc3)O[C@@H]2C)N(Cc2cccc3ccccc23)C1=O` the inhibition was -2.14% (inactive). In the case of `O=C(Nc1cc(Cl)cc(Cl)c1)OCCN1CCCC12CCC(c1ccccc1)CC2` (stereo not drawn), the inhibition is reported as -0.23% (inactive). For `O=C(c1cccc(C(F)(F)F)c1)N1CC[C@H]2[C@H](CCCN2Cc2cc(F)cc(F)c2)C1`, the inhibition was 86.5% (active). In the case of `CCOC(=O)c1ccc(NC(=S)N2CCN(c3ccccn3)CC2)cc1`, the inhibition is reported as 3.04% (inactive). With `O=C(Cc1coc2ccc3ccccc3c12)NCc1cccs1` the inhibition was 0.4% (inactive). In the case of `CCCC[C@H](C(=O)N(CC)c1ccccc1)[C@@H](O)c1ccc2ccccc2c1`, the inhibition is reported as -3.33% (inactive). With `CCOC(=O)[C@]12CCCCC/C=C\1N(Cc1ccc(OC)cc1)C(=O)[C@H]2CC(=O)NCc1ccc(C)o1` the inhibition was -2.04% (inactive). With `O=C(O)CCC(=O)Nc1ccc(N2CCOCC2)cc1` the inhibition was 17.1% (active). With `Cc1ccccc1CN1CCCCC(NC(=O)c2cccc(C#N)c2)C1=O` (stereo not drawn) the inhibition was -3.73% (inactive). With `CN1CCN(C(=O)/C(=C\c2cccs2)NC(=O)c2cccs2)CC1` the inhibition was -1.57% (inactive). With `CCN1CCN(C(=O)C2CCN(S(=O)(=O)c3cc(Cl)ccc3Cl)CC2)CC1` the inhibition was 1.63% (inactive). In the case of `CC(CCN1CCC(C(O)(c2ccccc2)c2ccccc2)CC1)Oc1ccc([N+](=O)[O-])cc1Cl` (stereo not drawn), the inhibition is reported as 5.97% (inactive). For `COc1cc(/C=C/C(=O)n2cnc3ccccc32)cc(OC)c1OC`, the inhibition was -2.83% (inactive). In the case of `C=CC1=C(C(=O)O)N2C(=O)[C@@H](NC(=O)/C(=N/OCC(=O)O)c3csc(N)n3)[C@H]2SC1`, the inhibition is reported as 63.4% (active). `CCOc1ccc(Oc2c(Cl)cnn(-c3ccc(C)cc3)c2=O)cc1` was tested, and the inhibition was -2.65% (inactive). For `Cc1cc(NC(=O)COC(=O)/C=C/c2ccc(C)o2)no1`, the inhibition was -2.47% (inactive). `COc1ccc(S(=O)(=O)/N=C2\C=C(NS(=O)(=O)c3ccccc3)C(=O)c3ccccc32)cc1` was tested, and the inhibition was 15.6% (active). In the case of `O=C(O)Cn1c(Cc2ccccc2)nc2ccccc21`, the inhibition is reported as -1.98% (inactive). For `O=C1OC(/C=C/c2ccccc2)=NC/1=C/c1ccco1`, the inhibition was 23.8% (active). With `COCCNC(=O)c1cc2c(Br)ccc(Br)c2nc1N` the inhibition was -5.17% (inactive). With `COc1ccc(CN(CCN2CCOCC2)C(=O)c2ccc(C)cc2)cc1OC` the inhibition was -0.71% (inactive). `O=C(CNS(=O)(=O)c1ccccc1F)N1CCN(c2ccccn2)CC1` was tested, and the inhibition was -3.63% (inactive). For `COc1ccc(C(C)=O)cc1CSc1nc2nc(C)cc(C)n2n1`, the inhibition was -4% (inactive). For `COC(=O)[C@]12C[C@H](CC(=O)NCc3cccc4ccccc34)C(=O)N(CCc3ccc(OC)c(OC)c3)C1=C[C@H](C1CCCC1)O[C@@H]2C`, the inhibition was 3.8% (inactive). `CC(=O)N1CCc2cc(S(=O)(=O)NCCC(=O)N3CCCC3)ccc21` was tested, and the inhibition was -3.8% (inactive). With `CC(=O)c1nc2ccccc2n1Cc1ccccc1` the inhibition was 22.6% (active). For `C#CCNC(=O)C[C@H]1C[C@@]2(C(=O)OC)C(=C[C@H](C(C)C)O[C@@H]2C2CC2)N(Cc2ccco2)C1=O`, the inhibition was 0.25% (inactive). With `CC(c1ccc(N)cc1)c1cn(C)c2ccccc12` (stereo not drawn) the inhibition was -3.68% (inactive). In the case of `O=S(=O)(Cc1noc(-c2ccc(OC(F)(F)F)cc2)n1)c1ccc(F)cc1`, the inhibition is reported as 0.93% (inactive). With `COc1ccc(/C=C2\CC3(OC(C)=O)CCCN2C3)cc1` (stereo not drawn) the inhibition was -2.77% (inactive). For `CC(C)(C)OC(=O)NCc1cc(F)ccc1/C=C/S(=O)(=O)NCCc1ccccc1`, the inhibition was 1.04% (inactive). For `Cc1ccc(S(=O)(=O)/N=C(/Nc2ccc3[nH]c(=O)[nH]c3c2)c2ccccc2)cc1`, the inhibition was -0.12% (inactive). In the case of `CC1CN(/C=C/C(=O)C(F)(F)F)CC(C)O1` (stereo not drawn), the inhibition is reported as 1.92% (inactive). `COC(=O)[C@]12C[C@H](CC(=O)N3CCN(C(=O)C4CC4)CC3)C(=O)N(CCC3=CCCCC3)C1=C[C@H](C(C)C)O[C@@H]2C1CC1` was tested, and the inhibition was -2.49% (inactive). `O=C(O)c1ccc(NN=CC2=C(N3CCOCC3)/C(=C/c3ccccc3)CC2)cc1` was tested, and the inhibition was 27.7% (active). With `C#CCN([C@H](C(=O)OC)C(C)CC)S(=O)(=O)c1ccccc1Br` (stereo partly drawn) the inhibition was 2.37% (inactive). In the case of `O=C(CN1CCC(NC(=O)NCc2ccccc2)CC1)Nc1ccc2c(c1)OCCO2`, the inhibition is reported as 0.58% (inactive). In the case of `O=C(OC1CC2CC1[C@H]1CCCCN1C2=O)N1CCOCC1` (stereo partly drawn), the inhibition is reported as -2.09% (inactive). `Cc1ccc(C)c(OCCC(=O)OCC(=O)N2CCN(c3ccccc3)CC2)c1` was tested, and the inhibition was -9.14% (inactive). With `CC(=NCc1ccc2c(c1)OCO2)C1=C(O)c2ccccc2C1=O` the inhibition was 14.5% (active). With `COc1cc(-c2nnc(NC(=O)CS(=O)(=O)c3ccc(Cl)cc3)o2)cc(OC)c1OC` the inhibition was 15.4% (active). In the case of `C[C@@H]1COc2cccc(N3CCCC3)c2S(=O)(=O)N1C`, the inhibition is reported as -1.59% (inactive). In the case of `COc1ccccc1CCNC(=O)C1CCN(c2nc(C)cc(C)n2)CC1`, the inhibition is reported as -0.51% (inactive). In the case of `O=C1C=CC(=O)N1c1ccc(N2CCCCC2)cc1`, the inhibition is reported as 14.3% (active). `O=S1(=O)c2c(cccc2N2CC[C@H](O)C2)O[C@@H]2CCN1C2` was tested, and the inhibition was 1.21% (inactive). With `O=C(CO/N=C/c1ccccc1O)NNC(=O)c1ccccc1Cl` the inhibition was 3.91% (inactive). In the case of `CCCCOCCCNC(=O)C[C@H]1C[C@@]2(C(=O)OC)C(=C[C@H](C(C)(C)C)O[C@@H]2C)N(CCc2ccc(OC)c(OC)c2)C1=O`, the inhibition is reported as 2.16% (inactive). For `O=S(=O)(c1cc(Cl)ccc1Cl)N1CCN(Cc2ccco2)CC1`, the inhibition was -3.53% (inactive). For `Cc1cc2c(c(=O)n1Cc1ccco1)C(c1ccccc1)C(C#N)=C(N)O2` (stereo not drawn), the inhibition was 42.2% (active). In the case of `Cc1ccccc1NC(=O)Cn1nnc(-c2ccccc2F)n1`, the inhibition is reported as 3.47% (inactive). `Cc1cc(=O)oc2c3c(cc(OCC(=O)N[C@H](C(=O)O)c4ccccc4)c12)OC(C)(C)CC3` was tested, and the inhibition was 18.2% (active). With `Oc1ccc(N=Cc2sc3ccccc3c2Cl)cc1` the inhibition was 27.5% (active). `Cc1nc(SCC(=O)c2ccccc2)c([N+](=O)[O-])[nH]1` was tested, and the inhibition was -5.1% (inactive). `O=C(NC1CCC1)c1ccc(C#CC2CC2)cn1` was tested, and the inhibition was 0.75% (inactive). For `Cc1sc2ncnc(SCC(=O)Nc3ccc(CN4CCCC4)cc3)c2c1C`, the inhibition was -2.64% (inactive). In the case of `C#CCCN([C@H](C(=O)OC)C(C)C)S(=O)(=O)c1ccc(F)cc1Br`, the inhibition is reported as -3.33% (inactive). For `CC(=O)NC(CC(=O)O)c1ccc(F)cc1` (stereo not drawn), the inhibition was -3.02% (inactive). For `CC(CN1CCOCC1)OC(=O)c1ccc(C(C)(C)C)cc1` (stereo not drawn), the inhibition was 2.54% (inactive). `NS(=O)(=O)c1cccc(NC(=O)COC(=O)/C=C/c2ccco2)c1` was tested, and the inhibition was -1.8% (inactive). For `CSc1nc(N)c(C#N)c(-c2ccccc2Cl)c1C#N`, the inhibition was 30.9% (active). For `CN(CCO)c1cccc2c1S(=O)(=O)N(Cc1cn(Cc3ccc(C(F)(F)F)cc3)nn1)Cc1ccccc1O2`, the inhibition was 5.32% (inactive). With `O=S1(=O)c2ccc(N3CCN(Cc4ccccc4F)CC3)cc2Oc2ccccc2CN1Cc1cn(Cc2ccc(Cl)cc2)nn1` the inhibition was 3.58% (inactive). For `CN[C@H]1C[C@H]2c3cc(N4CCOCC4)ccc3CCN2C[C@H]1[C@H](C)O`, the inhibition was 3.07% (inactive). In the case of `COC(=O)[C@]12C[C@H](CC(=O)N3CCOCC3)C(=O)N(Cc3ccc(Cl)cc3Cl)C1=C[C@H](C(C)C)O[C@@H]2C1CC1`, the inhibition is reported as -2.5% (inactive). For `Cc1c(Cl)cnc(NC(=O)COC(=O)C2CCCC2)c1Cl`, the inhibition was 3.73% (inactive). For `CCN(CC)S(=O)(=O)c1cc(C(=O)Nc2ccccn2)ccc1C`, the inhibition was 1.24% (inactive). In the case of `COC(=O)C[C@H]1CC[C@H]2[C@H](COc3ccc(NC(=O)C4CC4)cc3C(=O)N2C)O1`, the inhibition is reported as 2.4% (inactive). In the case of `COc1ccc(Cn2cc(COC(=O)N(C)Cc3ccccc3)nn2)cc1`, the inhibition is reported as 2.21% (inactive). For `O=C(CSc1nc2c(c(=O)[nH]1)CCCC2)N1CCCCC1`, the inhibition was 3.68% (inactive).
